Cardio protect – myocardial damage modulation in H9c2 cells | H9c2 cardiomyocytes, H2O2 injury protection, ATPLite, 2 h | hit rate 0.63% among 360,000 | AID 588492 | protection from H2O2 cell death, % at 20 µM;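 active means compounds giving at least 50% protection of heart cells from peroxide-induced death in the single-dose screen, raw or plate-pattern-corrected value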;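 further: 0% = DMSO wells with peroxide and 100% = DMSO wells without peroxide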
GRIN3A LBD mod – NR3A (human) ligand-binding domain modulation; NR3A LBD differential scanning fluorimetry, Tm shift; 0% = protein alone, 100% = glycine-bound protein; Tm shift relative to glycine control, % at 25 µM; hit rate 2.5% among 340,000; AID 1259313;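 active means melting temperature shift of at least 10% of the positive control shift, at one fixed dose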
AI-2 QS modul – Vibrio harveyi AI-2 quorum sensing modulation; Vibrio harveyi JMH597 AI-2 luminescence/OD600 ratio, 9 h; active compounds read low; strain lacks LuxN and CqsS sensors; 0 = neutral-control median; activity change, % at 7.5 µM; hit rate 0.4% among 300,000; in the data active means activity change below about -75%, passing the limit was not always enough;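 further: luminescence divided by OD600 gain over 9 h not by final OD600 alone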
AHR activator – activators of human aryl hydrocarbon receptor | P35869 | AHR-responsive luciferase reporter cells, luminescence | activation, % at 5 µM | hit rate 2.5% among 320,000 | AID 2796; in the data active means activation above about 47%;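 further: 0% = vehicle wells and 100% = reference agonist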
NTR1 agonist – activates human neurotensin receptor 1. P30989. NTR1-U2OS beta-arrestin-GFP spot imaging, agonist mode. hit rate 0.17% among 330,000. activation, % at 20 µM;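 active means activation at or above 40% of the spot to cytoplasm intensity ratio, with at least 20 cells analyzed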;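 further: 0% = DMSO without peptide and 100% = 100 nM NTR1 peptide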
Target sequence (P30989 whole entry, looked up): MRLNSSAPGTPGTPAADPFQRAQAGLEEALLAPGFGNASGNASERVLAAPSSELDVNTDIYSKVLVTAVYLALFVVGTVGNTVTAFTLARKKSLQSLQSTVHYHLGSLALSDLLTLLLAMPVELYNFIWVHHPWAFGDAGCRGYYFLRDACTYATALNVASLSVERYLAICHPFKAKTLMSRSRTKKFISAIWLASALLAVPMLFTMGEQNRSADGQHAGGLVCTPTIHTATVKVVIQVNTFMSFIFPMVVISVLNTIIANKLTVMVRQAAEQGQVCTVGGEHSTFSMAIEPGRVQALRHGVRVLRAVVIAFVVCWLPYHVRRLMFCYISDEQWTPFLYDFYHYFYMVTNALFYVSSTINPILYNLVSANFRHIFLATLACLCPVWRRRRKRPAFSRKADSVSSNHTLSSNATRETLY
SUMO Mot1 rescue – SUMOylation pathway inhibition by Mot1-301 growth rescue | S. cerevisiae Mot1-301 growth rescue, ATP luminescence, 38.5C; percent above DMSO median, 100 means doubled | growth rescue, % at 18.8 µM | hit rate 1% among 320,000 | AID 2716;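 active means every valid replicate shows activation above 250% relative to neutral control wells; inactive means the rest, any valid replicate at or below 250%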;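 further: OY570 slx delta 5 strain wells were the positive control but not used for scaling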
* hit, by the source's call. Sampled rows, rich in hits. Any-hit rate of the full collection: about 6.2%.

How did O=C(CSc1nccn1-c1ccc(Cl)cc1)Nc1ccc2c(c1)OCO2 do in these assays?
Cardio protect: -11; GRIN3A LBD mod: 0; AI-2 QS modul: 10; AHR activator: 53*; NTR1 agonist: 0; SUMO Mot1 rescue: 22

Results for O=[N+]([O-])c1cc(S(=O)(=O)Nc2ccc(Cl)cc2)ccc1N/N=C/c1ccncc1 ?
Cardio protect: -8; GRIN3A LBD mod: 12*; AI-2 QS modul: 16; AHR activator: 9; NTR1 agonist: 16; SUMO Mot1 rescue: -12

What do the screens show for `Cc1ccc(C(=O)Nc2ccc(OCc3ccccc3)cc2)cc1[N+](=O)[O-]`?
Cardio protect: -3; GRIN3A LBD mod: 28*; AI-2 QS modul: 20; AHR activator: -4; NTR1 agonist: 0; SUMO Mot1 rescue: -17

How did NC(=S)NNc1ccnc2cc(Cl)ccc12 do in these assays?
Cardio protect: -9; GRIN3A LBD mod: 1; AI-2 QS modul: 24; AHR activator: 4; NTR1 agonist: -1; SUMO Mot1 rescue: 14

What do the screens show for `O=C(NCC(=O)N(Cc1cccs1)C(C(=O)NC1CCCCC1)c1ccncc1)c1ccco1` (stereo unspecified)?
Cardio protect: 3; GRIN3A LBD mod: -2; AI-2 QS modul: 38; AHR activator: 0; NTR1 agonist: -1; SUMO Mot1 rescue: -11

What do the screens show for `NS(=O)(=O)c1cccc(NC(=O)COC(=O)CSCc2ccccc2)c1`?
Cardio protect: 14; GRIN3A LBD mod: 2; AHR activator: 1; NTR1 agonist: -1; SUMO Mot1 rescue: -8

Results for O=C(O)C(=O)/C(=C\c1ccc([N+](=O)[O-])cc1)c1ccc2ccccc2n1 ?
Cardio protect: -8; GRIN3A LBD mod: -4; AI-2 QS modul: 6; AHR activator: 22; NTR1 agonist: 0; SUMO Mot1 rescue: -26

How did Cc1[nH]c2ccccc2c1C(=O)COC(=O)c1c(-c2ccccc2Cl)noc1C do in these assays?
Cardio protect: -7; GRIN3A LBD mod: 24*; AI-2 QS modul: 6; AHR activator: 18; NTR1 agonist: 35; SUMO Mot1 rescue: -7

What do the screens show for `S=C(NCCSCc1ccc(Cl)c(Cl)c1)Nc1ccccc1`?
Cardio protect: -27; GRIN3A LBD mod: 22*; AI-2 QS modul: 19; AHR activator: -3; NTR1 agonist: 4; SUMO Mot1 rescue: -10

Results for CN(C)S(=O)(=O)c1ccc(C(=O)Nc2nnc(SCc3cccc4ccccc34)s2)cc1 ?
Cardio protect: 2; GRIN3A LBD mod: 26*; AI-2 QS modul: 31; AHR activator: 6; NTR1 agonist: 6; SUMO Mot1 rescue: 11

Results for COc1ccc(C(=O)c2c3ccc(C(F)(F)F)cc3[n+]([O-])n2CCCN)cc1 ?
Cardio protect: 3; GRIN3A LBD mod: 2; AI-2 QS modul: 2; AHR activator: 65*; NTR1 agonist: 2; SUMO Mot1 rescue: -6

Results for CN1CC(=O)N(CC(=O)Nc2cccc3ccccc23)C1=O ?
Cardio protect: 6; GRIN3A LBD mod: 1; AHR activator: 4; NTR1 agonist: 0; SUMO Mot1 rescue: -3

How did O=C(/C=C/c1c(F)cccc1Cl)Nc1ccncc1 do in these assays?
Cardio protect: 0; GRIN3A LBD mod: -8; AI-2 QS modul: 12; AHR activator: 45; NTR1 agonist: -1; SUMO Mot1 rescue: 24

How did COc1cc(/C=N/NC(=O)c2nnn(-c3nonc3N)c2C(C)C)ccc1O do in these assays?
Cardio protect: 0; GRIN3A LBD mod: 30*; AI-2 QS modul: 8; AHR activator: -1; NTR1 agonist: -1; SUMO Mot1 rescue: -9

Results for COc1ccccc1NC(=O)NC(=O)N(C(C)C)S(C)(=O)=O ?
Cardio protect: -1; GRIN3A LBD mod: -2; AI-2 QS modul: 4; AHR activator: 60*; NTR1 agonist: 2; SUMO Mot1 rescue: -14

How did O=C(c1ccc(-c2ccccc2)cc1)C1CCCN(C(=O)c2ccncc2)C1 (stereo unspecified) do in these assays?
Cardio protect: -3; GRIN3A LBD mod: -1; AI-2 QS modul: 13; AHR activator: -1; NTR1 agonist: 1; SUMO Mot1 rescue: 32

Results for Cc1ccc(NC(=O)c2cc(-c3ccc4c(c3)OCO4)on2)cc1C ?
Cardio protect: -9; GRIN3A LBD mod: -1; AI-2 QS modul: 17; AHR activator: -3; NTR1 agonist: 0; SUMO Mot1 rescue: 45

What do the screens show for `CCN1CCCC1CNC(=O)c1cc2cc(F)ccc2[nH]1` (stereo unspecified)?
Cardio protect: 1; GRIN3A LBD mod: 1; AI-2 QS modul: -4; AHR activator: 67*; NTR1 agonist: -1; SUMO Mot1 rescue: -1

What do the screens show for `COc1ccc(/C=C2\SC(N3CCCCC3)=NC2=O)cc1`?
Cardio protect: 0; GRIN3A LBD mod: 1; AI-2 QS modul: 22; AHR activator: 49*; NTR1 agonist: 1; SUMO Mot1 rescue: 13

Results for CC(=O)Nc1cccc(-c2nc3ccc(NC(C)=O)cc3s2)c1 ?
Cardio protect: -1; GRIN3A LBD mod: 16*; AI-2 QS modul: 17; AHR activator: 4; NTR1 agonist: 3; SUMO Mot1 rescue: 3

How did Cn1c(N)c(C(=O)CSc2nnc(NC3CCCCC3)s2)c(=O)n(C)c1=O do in these assays?
Cardio protect: -2; GRIN3A LBD mod: -2; NTR1 agonist: 1
